The sample as a whole holds a higher share of hits than the screen did.
GIRK2 activ: GIRK2 channel activation; P48051; HEK293-GIRK2 thallium flux, Thallos fluorescence, MPD; calls only for hits at 25 µM; 63,000 tested, 0.05% active; call rule not given here
Target sequence (P48051 whole entry, looked up): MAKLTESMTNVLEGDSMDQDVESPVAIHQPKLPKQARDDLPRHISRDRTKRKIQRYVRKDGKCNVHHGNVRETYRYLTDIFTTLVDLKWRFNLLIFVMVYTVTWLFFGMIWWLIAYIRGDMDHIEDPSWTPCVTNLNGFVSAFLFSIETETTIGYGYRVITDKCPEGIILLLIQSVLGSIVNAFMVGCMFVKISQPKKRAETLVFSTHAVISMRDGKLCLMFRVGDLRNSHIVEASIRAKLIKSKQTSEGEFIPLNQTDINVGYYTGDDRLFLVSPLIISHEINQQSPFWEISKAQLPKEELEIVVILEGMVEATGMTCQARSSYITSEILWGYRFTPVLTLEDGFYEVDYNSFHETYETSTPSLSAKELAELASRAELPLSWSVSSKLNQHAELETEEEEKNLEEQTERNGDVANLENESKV
* marks the source's active call; other numbers are inactive results; i = inactive; + = active, no number.

SMILES | GIRK2 activ
COC(=O)c1ccc(NC(=O)Cn2ncn3nc(-c4ccc(C)c(C)c4)cc3c2=O)cc1 | i
COCCNC(=O)CSc1nc(-c2ccc(C)cc2)[nH]c1-c1ccccc1 | i
Cc1ccc(-n2c(N3CCC(C(=O)NCc4cccc(Cl)c4)CC3)nc3ccsc3c2=O)cc1 | i
Cc1noc(CNC(=O)Cn2cnc3ccccc3c2=O)n1 | i
COCCCNC(=O)CSc1nc(-c2cccc(F)c2)[nH]c1-c1ccccc1 | +
COc1ccccc1CCNC(=O)c1cnc2c(c(C)nn2-c2ccc(C)cc2)c1Cl | i
Cc1csc(NC(=O)c2nnn(-c3ccccc3Cl)c2-c2ccccn2)n1 | +
O=C(Nc1nccs1)c1nnn(-c2ccccc2)c1-c1ccccn1 | i
CC(CCc1ccccc1)NC(=O)c1ccc(Cn2c(=S)[nH]c3cc4c(cc3c2=O)OCO4)cc1 (stereo not drawn) | i
CCOC(=O)C1=C(C)N=c2s/c(=C/c3cn(C)nc3C)c(=O)n2C1c1ccc(OC)cc1 (stereo not drawn) | i
CSc1ccccc1NC(=O)C(=O)NCC1(CO)CC1 | i
Cc1c(C(=O)N2CCN(c3ccccc3Cl)CC2)nnn1-c1nccs1 | i
O=C(Nc1ccc(SCC(=O)N2CCCC2)nn1)C1c2ccccc2Oc2ccccc21 | i
COc1cc(/C=C2/SC(=S)N(c3ccccc3Cl)C2=O)ccc1O | +
O=c1c([N+](=O)[O-])c(NCc2cccnc2)c2ccccc2n1-c1ccccc1 | i
C=CC(=O)N1CCCN(C(=O)C=C)CC1 | i
O=C(c1nnn(-c2ccccc2Cl)c1-c1ccccn1)N1CCN(c2ncccn2)CC1 | i
O=S(=O)(Cc1ccc(F)cc1)N1CCN(CC(O)C2CC2)CC1 (stereo not drawn) | i
COC(=O)N1CCC(CNC(=O)NC2CCCC2)CC1 | i
COc1ccc(Cl)cc1-n1nnc(-c2nc(-c3ccccc3F)no2)c1N | i
COCCN1CCC(CNC(=O)c2ccc(Cl)c(Cl)c2)CC1 | i
CCCS(=O)(=O)N1CCCc2cc(NS(=O)(=O)c3ccc(OC)cc3)ccc21 | i
Cc1ccccc1-n1nnc(C(=O)Nc2cccc(C(C)C)c2)c1-c1ccncc1 | +
CCOc1cccc2cc(C(=O)NCCCn3nc(-c4ccccc4)ccc3=O)c(=O)oc12 | i

Screens as filed in PubChem BioAssay.
